The source of these data is PubChem BioAssay (NCI).

Some test systems named below: NCI-H23 lung; NCI-H226 lung; NCI-H322M lung; HOP-62 NSCLC; NCI-H460 lung; HOP-92 NSCLC; NCI-H522 lung; A549/ATCC NSCLC; 786-0 renal; COLO 205 colon; DU-145 prostate; K-562 leukemia; MALME-3M melanoma; MDA-MB-231 breast; SF-268 CNS; SF-295 CNS; SF-539 CNS; UACC-257 melanoma; M14 melanoma; RXF 393 renal.
Holding throughout (assay): NCI-60 one-dose screen, 48 h (100 = growth as untreated, 0 = no growth, -100 = all killed)
What all share (details): 10 µM

Compounds without any hit were thinned out: in the full panel of roughly 83,000, 20% have a hit.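 For each line, cells grew in 96-well plates with the test compound present at a single concentration for 48 hours.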 A number with no mark means an inactive call. Activity calls are given as the source filed them. The calls were made as follows: active = growth percent below 10; inactive = the rest.

Regarding `COc1ccc(-c2cc(C(=O)N=Nc3c(O)[nH]c4ccc(F)cc34)c3ccccc3n2)cc1`, the growth with NCI-H23 lung is 44.4%; with NCI-H226 lung it was 68.3%; with NCI-H322M lung, 76.4%; in the experiment with HOP-62 NSCLC, 110%; with NCI-H460 lung, 44.2%; with HOP-92 NSCLC it was 87.1%. In addition, the growth was 70.8% with NCI-H522 lung; 88.3% with A549/ATCC NSCLC; 63.5% in the experiment with 786-0 renal; 103% with COLO 205 colon; 74.7% in the experiment on DU-145 prostate; 25.2% in the experiment with K-562 leukemia. In addition, the growth is 25.3% in the experiment with MALME-3M melanoma; 6.12% (active) in the experiment with MDA-MB-231 breast; 47.9% in the experiment with SF-268 CNS; 104% with SF-295 CNS; 39.5% with SF-539 CNS; 109% with UACC-257 melanoma. For the same compound, the growth in the experiment on M14 melanoma was 74.4%.
Take `CSc1nc(-c2cccc(C)c2)c2cc(-c3ccccc3)n(C)c2n1`: the growth in the experiment with NCI-H23 lung was 15.8%; in the experiment with NCI-H226 lung it was 40.7%; in the experiment with NCI-H322M lung it was 56.2%; in the experiment on HOP-62 NSCLC it was 37.4%; in the experiment on NCI-H460 lung it was 10.8%; with HOP-92 NSCLC, -8.91% (active). Moreover, the growth in the experiment on NCI-H522 lung was -11.8% (active); in the experiment with A549/ATCC NSCLC, 26.8%; with 786-0 renal, 20%; with COLO 205 colon it was 18.7%; in the experiment on DU-145 prostate, 31.4%; in the experiment on K-562 leukemia, 12%. Moreover, the growth in the experiment with MALME-3M melanoma is 20.1%; in the experiment with MDA-MB-231 breast it was 33.1%; in the experiment with SF-268 CNS, 25.7%; in the experiment on SF-295 CNS it was 17.3%; in the experiment with SF-539 CNS it was 14.3%; in the experiment on UACC-257 melanoma it was 40.5%. Further, in the experiment on M14 melanoma, the growth was 21%.
In the case of `Cc1nn(-c2ccccc2)c2ncn(CC(=O)N/N=C/c3c[nH]c4ccccc34)c(=O)c12`, the growth in the experiment with NCI-H23 lung is 95.4%; with NCI-H226 lung, 93.1%; in the experiment with NCI-H322M lung, 93.5%; with HOP-62 NSCLC, 95.6%; in the experiment on NCI-H460 lung, 92.9%; in the experiment on HOP-92 NSCLC, 80.5%. The growth in the experiment with NCI-H522 lung was 89%; in the experiment on A549/ATCC NSCLC it was 85.4%; in the experiment on 786-0 renal, 88%; in the experiment on COLO 205 colon, 109%; with DU-145 prostate, 99.6%; in the experiment on K-562 leukemia, 84.2%. For the same compound, the growth was 69% in the experiment on MALME-3M melanoma; 89.5% in the experiment on RXF 393 renal; 73.5% in the experiment with SF-268 CNS; 88.7% in the experiment on SF-295 CNS; 84.6% in the experiment on SF-539 CNS; 94.3% with UACC-257 melanoma. For the same compound, the growth in the experiment with M14 melanoma was 92.3%.
In the case of `Cc1ccc(-c2ccc(SCC(=O)Nc3ccc(Cl)c(C(F)(F)F)c3)nn2)cc1`, the growth in the experiment with NCI-H23 lung is 30%; in the experiment on NCI-H226 lung, 65.6%; with NCI-H322M lung it was 90.1%; with HOP-62 NSCLC, 30%; in the experiment on NCI-H460 lung it was 13.8%; in the experiment on HOP-92 NSCLC it was 72.7%. Besides, the growth is -1.27% (active) in the experiment with NCI-H522 lung; 40.4% in the experiment on A549/ATCC NSCLC; 35.1% with 786-0 renal; -11% (active) in the experiment on COLO 205 colon; 23.9% with DU-145 prostate; 4.76% (active) in the experiment on K-562 leukemia. Also, the growth in the experiment with MALME-3M melanoma is 38.7%; in the experiment with RXF 393 renal, -32.5% (active); with SF-268 CNS it was 38.6%; with SF-295 CNS, 13.2%; with SF-539 CNS, -35.1% (active); in the experiment on UACC-257 melanoma it was 57.6%. In the experiment on M14 melanoma, the growth is 2.2% (active).
As to `COc1cc(C2CC(c3ccc(C)cc3)=Nc3c(N)nc(N)nc3N2)ccc1Oc1nc(Nc2ccc(F)cc2)nc(N(C)C)n1` (configuration not stated), the growth is 73% in the experiment with NCI-H23 lung; 61.4% with NCI-H226 lung; 86.6% in the experiment on NCI-H322M lung; 93.9% in the experiment on HOP-62 NSCLC; 37.7% with NCI-H460 lung; 9.32% (active) with HOP-92 NSCLC. Moreover, the growth in the experiment on NCI-H522 lung is 87.3%; in the experiment on A549/ATCC NSCLC it was 88.1%; with 786-0 renal it was 50.4%; in the experiment with COLO 205 colon it was 48.1%; in the experiment on DU-145 prostate it was 53.7%; with K-562 leukemia, 19.8%. In addition, the growth in the experiment with MALME-3M melanoma is 64.8%; with MDA-MB-231 breast it was 38.7%; in the experiment with SF-268 CNS it was 54.7%; in the experiment with SF-295 CNS, 68.8%; in the experiment with SF-539 CNS, 72.9%; in the experiment with UACC-257 melanoma, 76.7%. The growth in the experiment on M14 melanoma was 67.5%.
Consider `NC1=NC(c2ccccc2Cl)N=C(Nc2nn[nH]n2)N1` (configuration not stated), for which the growth is 106% with NCI-H23 lung; 105% in the experiment with NCI-H226 lung; 111% with NCI-H322M lung; 108% in the experiment on HOP-62 NSCLC; 108% with NCI-H460 lung; 95.3% with HOP-92 NSCLC. Moreover, the growth with NCI-H522 lung is 102%; with A549/ATCC NSCLC, 103%; in the experiment with 786-0 renal, 103%; with COLO 205 colon, 116%; in the experiment with DU-145 prostate, 106%; with K-562 leukemia, 100%. Also, the growth is 101% in the experiment on MALME-3M melanoma; 113% in the experiment on RXF 393 renal; 101% with SF-268 CNS; 101% in the experiment with SF-295 CNS; 103% in the experiment with SF-539 CNS; 106% with UACC-257 melanoma.
`CCOP(=O)(OCC)O[C@H]1CC[C@]2(C)[C@H]3CC[C@@H]4[C@@H]([C@](C)(O)CCC=C(C)C)CC[C@@]4(C)[C@]3(C)CC[C@H]2C1(C)C`: the growth was 15.4% with NCI-H23 lung; 20.9% in the experiment with NCI-H226 lung; 74.1% in the experiment on NCI-H322M lung; 57.3% in the experiment on HOP-62 NSCLC; 11.2% with NCI-H460 lung; 2.88% (active) in the experiment on HOP-92 NSCLC. For the same compound, the growth is 1.32% (active) with NCI-H522 lung; 22.1% with A549/ATCC NSCLC; 23.3% with 786-0 renal; -33% (active) in the experiment on COLO 205 colon; 41.4% in the experiment on DU-145 prostate; 13% in the experiment on K-562 leukemia. Also, the growth with MALME-3M melanoma was 40.3%; with MDA-MB-231 breast it was 13.9%; with SF-268 CNS, 45.9%; with SF-295 CNS it was 32.1%; with SF-539 CNS, 42.7%; in the experiment on UACC-257 melanoma, 9.27% (active). Moreover, the growth with M14 melanoma is 29%.
